# ABHD5-PLIN5 inh: inhibitors of human ABHD5-perilipin-5 interaction; Split G. princeps luciferase complementation, luminescence, 4 h; inhibition, % at 4 µM; 0.78% of 360,000 active; AID 602281;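 active means inhibition above the mean inhibition across every tested compound plus 3 SD, cut at about 22% in these data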;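 further: 0% = DMSO only wells and the 100% control is not disclosed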
# UHRF1 MBD2 ctr: UHRF1 methyl-DNA binding inhibition; Q96T88; UHRF1 binding to methylated oligo, TR-FRET; inhibition, % at 4.4 µM; 0.75% of 370,000 active; AID 687016; in the data active means inhibition above about 21%;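 further: UHRF1 SRA domain binding a hemimethylated CpG hairpin DNA probe; 0% = median of test compound wells and 100% = reference inhibitor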
# rCAG RNA binder: r(CAG) repeat RNA binding; inhibition, % at 3 µM; 1.3% of 370,000 active; TO-PRO-1 dye displacement fluorescence;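 active means inhibition above the plate cutoff, the mean of all test compounds on that plate plus 3 SD, cut at about 35% in these data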;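 further: 0% = DMSO alone and 100% = 100 µM mitoxantrone as full dye displacement; higher means more dye released from RNA so lower well fluorescence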
# MBD2 inh: MBD2-methylated oligo binding inhibition; inhibition, % at 4.4 µM; Q9UBB5; 0.31% of 370,000 active; TR-FRET, MBD2 binding to methylated oligonucleotide; AID 686964; in the data active means inhibition above about 13%
# Target sequence (Q9UBB5 whole entry, looked up): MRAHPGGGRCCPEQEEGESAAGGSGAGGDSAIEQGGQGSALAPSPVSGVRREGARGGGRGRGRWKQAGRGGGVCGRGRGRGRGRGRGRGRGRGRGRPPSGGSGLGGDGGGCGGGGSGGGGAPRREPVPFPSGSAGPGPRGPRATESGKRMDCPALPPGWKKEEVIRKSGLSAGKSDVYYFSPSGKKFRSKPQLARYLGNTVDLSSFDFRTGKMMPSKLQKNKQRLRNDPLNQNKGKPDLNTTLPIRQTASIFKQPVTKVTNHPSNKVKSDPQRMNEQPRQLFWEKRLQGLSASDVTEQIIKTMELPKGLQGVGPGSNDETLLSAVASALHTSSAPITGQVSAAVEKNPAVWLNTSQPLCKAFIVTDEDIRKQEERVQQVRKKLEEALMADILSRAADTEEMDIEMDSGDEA
# PRMT1 inh: inhibitors of human PRMT1; Q99873; recombinant PRMT1, activity-based probe fluorescence polarization; inhibition, % at 2.79 µM; 1.3% of 370,000 active; AID 652257;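 active means inhibition above about 21% made by adding two undisclosed values, limit read from the data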
# LEDGF integ inh: blocks HIV-1 LEDGF/p75-dependent DNA integration; TR-FRET IN-LEDGF/p75 DNA integration, Eu/Cy5; inhibition, % at 3.7 µM; 0.64% of 370,000 active; AID 743269;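 active means inhibition above the screen-wide mean plus 3 SD, cut at about 13% in these data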;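 further: signal is the Cy5 over europium emission ratio at 671 and 618 nm; 0% = plate median of compound wells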
# Starred values were filed as active, the others as inactive; . = no result given. Hits are enriched below; roughly 4.1% of the tested compounds scored in any of these assays.
SMILES,ABHD5-PLIN5 inh,UHRF1 MBD2 ctr,rCAG RNA binder,MBD2 inh,PRMT1 inh,LEDGF integ inh
COc1ccc2c(CC(=O)OCC(=O)N(C)c3c(N)n(Cc4ccccc4)c(=O)[nH]c3=O)coc2c1,5.0,21.6*,11.1,4.7,0.7,-0.9
O=C(c1ccccc1Oc1ccccc1)N1CCC(Oc2cccnc2)CC1,.,1.0,0.4,2.0,-2.3,-2.6
CCCc1nc2ccc(C)cn2c1Cc1ccccc1,4.9,20.6,5.0,10.8,-1.5,0.5
COc1ccc(S[C@]2(C(=O)N3CCN(C(C)=O)CC3)CC(=O)N[C@@H]2c2ccc(OC)cc2)cc1,.,0.1,4.3,-3.3,8.1,-2.4
O=C(NCc1ccccc1)OC1CC2CC1[C@H]1CCCCN1C2 (some centres not stated),.,-1.2,6.8,-1.2,-4.6,0.5
Cc1ccc2cc(CN(CC3CCCO3)S(=O)(=O)c3ccccc3)c3nnnn3c2c1 (configuration not stated),6.5,20.8*,-1.4,-6.4,0.7,-2.3
Cc1ccc(Nc2nc(C)c3c(n2)CC(C)CC3=O)c(C)c1 (configuration not stated),-4.0,28.4*,-5.6,-6.0,1.3,-1.0
CCOC(=O)NC(=S)c1ccc[nH]1,-5.6,22.5*,2.8,-2.9,-0.8,1.1
COCCCN1C(=O)[C@H](CC(=O)NCC2CCCCC2)[C@]2(C(=O)OC)CCCCC=C12,.,2.7,0.7,1.1,-3.4,-1.9
C[C@H]1[C@@H](OC(=O)N2CCCC2)CC[C@@]23CCCN2C(=O)CCC[C@@H]13,.,0.3,.,2.6,-0.6,2.8
Cc1ccc2nc(-c3ccc(NS(=O)(=O)c4ccc(F)c(F)c4)cc3)sc2c1,-7.9,1.4,75.5*,3.6,2.9,-1.7
S=C(NCC1CCCO1)N1CCN(c2ccccc2)CC1 (configuration not stated),-1.9,-1.9,-0.8,3.5,-2.0,-2.3
O=C(O)C1Nc2c(O)cc(Cl)c([N+](=O)[O-])c2C2C=CCC12 (configuration not stated),14.4,92.5*,100.6*,63.4*,36.1*,71.8*
Cc1nnnn1/C(=C\c1ccccc1)C(=O)OCC(=O)Nc1cccc(S(=O)(=O)N(C)C)c1,49.8*,2.8,11.4,7.4,13.1,-8.3
CCC(C)(C)C(=O)N1CCC(C(=O)NC2CCCc3ccccc32)CC1 (configuration not stated),.,-0.5,-2.5,5.7,-5.5,2.2
Nc1ccccc1Sc1nc2ccccc2[nH]1,-7.7,-0.5,11.8,4.1,52.0*,4.8
C=C1CC2(OC1=O)c1ccccc1CCc1ccccc12,59.6*,-2.4,3.4,-2.7,11.9,-2.5
CCOC(=O)c1c(C)n(C)c2cc([N+](=O)[O-])c(O)c([N+](=O)[O-])c12,-2.9,-3.7,-1.1,-8.8,5.5,1.5
CC(C)C(=O)N[C@H]1[C@H](O)CCC[C@@]12C(=O)N(Cc1ccccc1)c1ccccc12,.,2.9,1.7,3.5,-2.8,6.4
Cn1c2ccc(F)cc2c2ncn(Cc3ccco3)c(=O)c21,2.8,-0.5,4.3,-0.3,21.9*,5.9
Cc1ccc(S(=O)(=O)N2c3ccc(F)cc3C[C@H]2CSc2ccccc2)cc1,.,1.2,.,-3.1,-1.2,2.7
CCOC(=O)CCCCC(=O)c1[nH]c(=O)[nH]c1CSc1nc(-c2ccccc2)c(C#N)c(=O)[nH]1,4.3,-2.2,55.6*,-0.9,9.9,15.1*
C(=NN=Cc1c[nH]c2ccccc12)c1c[nH]c2ccccc12,9.3,-1.2,4.2,-1.8,-0.8,-1.2
COc1cccc(CCc2nnc(N)s2)c1,3.1,4.8,6.0,4.7,22.6*,-7.8
Cc1cc(C)c(S(=O)(=O)NCCSCc2ccco2)c(C)c1,13.4,3.0,14.8,-0.8,24.1*,-4.2
SMILES,ABHD5-PLIN5 inh,UHRF1 MBD2 ctr,rCAG RNA binder,MBD2 inh,PRMT1 inh,LEDGF integ inh
CCN(CCn1cccn1)C(=O)c1cc(COc2cc(C)ccc2C)on1,2.8,30.7*,-2.3,-0.8,0.2,1.2
Cc1ccccc1C(=O)N=c1ccn(-c2nc3ccccc3nc2NS(=O)(=O)c2ccc(F)cc2)cc1,5.8,20.9*,1.8,2.3,-0.1,-3.1
O=C(CSC1=NCCS1)Nc1nc2ccccc2s1,-6.2,-1.9,2.7,-0.7,41.6*,-1.4
CC(=O)Nc1nc2ccc(S(=O)(=O)N3CCCCC3)cc2s1,3.2,1.4,4.3,2.6,-0.2,1.6
C[C@@H]1CN(c2ccc(N3CCN(C(=O)OC(C)(C)C)C[C@@H]3C)cc2C#N)C[C@H](C)O1,.,3.4,1.7,-0.1,-2.3,3.5
Cc1ccccc1CN1[C@@H](C)[C@H](c2ccccc2)Oc2cccc(NCCc3ccccc3)c2S1(=O)=O,.,20.7*,4.4,2.4,-2.4,2.8
COc1cc(Br)c(/C=C/c2ccc3cccc(O)c3n2)cc1OC,1.9,-2.9,13.9,-3.0,0.2,5.8
Oc1ccccc1C=NN1CCN(Cc2ccccc2)CC1,.,-3.0,-1.4,3.2,-3.0,4.3
Cc1ccc(NCc2nnc(SCC(=O)c3ccccc3)n2Cc2ccco2)c(C)c1,17.8,12.1,15.0,1.1,23.9*,11.7
O=C(CN(Cc1ccc(Br)cc1)S(=O)(=O)c1ccccc1)NCc1cccnc1,-2.6,-0.8,-5.6,-3.3,-0.5,0.1
Nc1nc2ncc(C(=O)c3cc(F)ccc3O)cc2s1,-4.8,21.5*,8.0,6.8,-2.7,-3.4
COC(=O)c1ccc2nc(-c3ccc(Cl)cc3)c(Cc3cccc(Cl)c3)n2c1,-0.2,3.8,9.3,4.7,-4.3,2.5
CN(C)c1ccc(C=c2c3cc(O)ccc3n3c2cc(-c2ccccc2)[n+]3C)cc1,-7.2,31.0*,25.1,7.3,6.0,8.0
O=C(COC(=O)CCN1C(=O)c2ccccc2C1=O)Nc1ccccc1[N+](=O)[O-],4.2,-1.3,-1.1,0.8,-1.5,6.7
CC(C)(C)c1ccc(-c2nnc3sc(-c4ccccn4)nn23)cc1,-6.3,-5.2,9.1,0.9,22.1*,-1.1
N/C(=N\N=Cc1ccc2c(c1)OCO2)NN=Cc1ccc2c(c1)OCO2,-29.1,2.2,10.9,-5.2,3.1,43.0*
c1ccc(-c2c[nH]c3cccc(-c4cc5ccccc5o4)c23)cc1,.,-0.7,9.3,-1.9,-4.8,3.9
COc1cccc(CNCCc2c[nH]c3ccccc23)c1OCc1ccc(F)cc1,19.1,1.4,7.0,-2.2,1.0,1.9
CSc1nc2c(c(=O)[nH]1)C(c1cccs1)C1=C(CCCC1=O)N2 (configuration not stated),2.9,-0.5,0.7,3.0,-2.2,2.0
Cc1cccc(NC(=O)C2(c3ccccc3)CC2(Cl)Cl)c1 (configuration not stated),-1.3,2.1,1.7,0.1,-1.0,-2.0
NS(=O)(=O)c1ccc(CNC(=O)/C=C/c2ccco2)cc1,22.8*,9.2,6.0,4.3,18.2,4.8

# From PubChem
